# Compounds with a hit are over-represented: about 1.1% of the library has one in this group of screens.
# PTAP TSG101 blk – blocks PTAP/TSG101 interaction to inhibit HIV-1 budding; 340,000 tested, under 10 active; Fluorescence polarization, FITC-PTAP peptide / Tsg101 binding; AID 493005; Q99816; Potency, µM (top dose mostly 115 µM), for the others: top-dose activity change, negative = inhibition, usual class: inhibitors; active = well fitted inhibition curve with a large enough effect in the main read-out, with a control signal flat, not every such curve was filed as active; inconclusive = small, poorly fitted or top-dose-only effect, or effect the other way, or a change in a side signal; inactive = no such curve, though single readings can be large or run the other way; note: % of control where 0% means no effect
#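 Steps: Tsg101 binding domain dispensed (10 uM final), compounds pinned in DMSO, FITC-labeled PTAP-motif peptide added (50 nM final); after 20 min binding at room temperature, polarization measured.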
# Eya2 phos inh – Eya2 (human) phosphatase inhibition; O00167; recombinant Eya2, OMFP fluorescence dephosphorylation (OMFP is methylfluorescein phosphate); Potency, µM (titrated, usually from 76.9 µM), without a hit: at the top dose activity, negative = inhibition, usual class: inhibitors; 330,000 tested, 0.006% active; AID 488837; note: % is set by controls: 0 for no effect and ±100 for the full control effect
#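 Eya2 (0.2 uM) preincubated 10 min at ambient with compound, then OMFP substrate added at 50 uM; 10 min reaction in 50 mM HEPES pH 7.5, 50 mM NaCl, 5 uM MgCl2, 0.05% BSA, 1 mM DTT. Fluorescence read at Ex 485/Em 525 nm.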
# ALOX12 inh – inhibitors of human 12S-lipoxygenase ALOX12; purified 12hLO, xylenol orange hydroperoxide absorbance; AID 1671190; Potency, µM (top dose mostly 108 µM), for the others: at the highest dose activity change, negative = inhibition, hits mostly inhibitors; 580,000 tested, 1.1% active; P18054; note: % is set by controls: 0 for no effect and ±100 for the full control effect
#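 Purified human 12hLO (150 nM final) in 25 mM Hepes, 0.01% Triton X-100, pH 7.0 was preincubated 15 min at room temperature with compound. Then 40 uM arachidonic acid was added, 30 min. Hydroperoxide was read by Fe-XO absorbance ratio 573/405 nm.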
# USP2a inh – blocks human ubiquitin-specific protease USP2a; O75604; USP2 core, Ub-CHOP2 coupled fluorogenic reporter, 485/531; Potency, µM (doses to about 38.3 µM), for inactives: at the highest dose activity change, negative = inhibition, hits mostly inhibitors; 330,000 tested, 0.01% active; AID 463254;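 note: plate controls were DMSO wells for no effect and full inhibition by NEM control for full effect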
# Target sequence (O75604 whole entry, looked up): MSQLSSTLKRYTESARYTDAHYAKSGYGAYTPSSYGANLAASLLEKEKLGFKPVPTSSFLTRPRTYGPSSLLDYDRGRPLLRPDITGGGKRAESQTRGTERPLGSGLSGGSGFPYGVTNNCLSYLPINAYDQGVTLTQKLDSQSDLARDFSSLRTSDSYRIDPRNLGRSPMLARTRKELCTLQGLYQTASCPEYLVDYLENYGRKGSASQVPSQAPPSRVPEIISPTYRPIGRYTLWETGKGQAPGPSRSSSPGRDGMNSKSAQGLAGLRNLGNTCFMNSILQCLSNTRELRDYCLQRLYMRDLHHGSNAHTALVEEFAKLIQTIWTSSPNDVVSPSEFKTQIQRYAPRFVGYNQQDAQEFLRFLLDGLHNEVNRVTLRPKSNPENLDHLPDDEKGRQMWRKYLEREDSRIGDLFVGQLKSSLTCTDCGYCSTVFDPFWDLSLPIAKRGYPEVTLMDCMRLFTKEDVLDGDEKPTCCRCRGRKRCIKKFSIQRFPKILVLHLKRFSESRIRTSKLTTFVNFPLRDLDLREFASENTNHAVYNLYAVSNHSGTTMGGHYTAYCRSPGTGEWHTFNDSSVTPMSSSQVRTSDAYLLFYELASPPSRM
#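 USP2 core (10nM final) preincubated 30min RT with compound in 20mM Tris-HCl pH 8.0, 2mM CaCl2, 2mM beta-mercaptoethanol, 0.05% CHAPS; 25nM Ub-CHOP2 plus 25nM reporter substrate added, fluorescence (Ex485/Em531) read after 60min.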
# Numbers without * were called inactive; ? = inconclusive; · = no result given; ! = not active in a repeat; [ ] = another dose, or the depositor's remark. Unless noted, calls come from the whole dose curve; as a rule, active = well fitted curve in the direction sought with a large enough effect; inconclusive = small, poorly fitted or top-dose-only effect, or another doubt; inactive = no such curve, though single readings can be large; an effect the other way counts as inactive or inconclusive. Potency is the fitted concentration of half-maximal effect.
SMILES,PTAP TSG101 blk,Eya2 phos inh,ALOX12 inh,USP2a inh
O=C1CCC2(CC1)NC(=O)N(c1ccccc1)N2,1%,-24%,?,-1%
S=c1[nH]c(-c2ccc(Cl)cc2Cl)cs1,·,·,13µM*,·
CCOC(=O)COc1ccc(/C=C2/C(=O)NN(c3ccc(F)cc3)C2=O)cc1OC,-1%,8%,-11%,0%
O=C(NCc1ccccc1)C(c1ccc(C(F)(F)F)cc1)n1c(=O)c(-c2ccco2)nc2ccccc21 (stereo unspecified),·,·,5µM*,·
CCOc1ncccc1C(=O)N(Cc1nnc(-c2ccccc2Cl)o1)C1CC1,·,·,25%,·
O=C(Cn1cnnn1)N1CC(c2noc(C3CCCN3CC3CC3)n2)C1 (stereo unspecified),·,·,51%,·
CC1(C)CC(=O)C2=C(C1)c1c(ccc3ccccc13)NC2c1cc([N+](=O)[O-])cc([N+](=O)[O-])c1O (stereo unspecified),-9%,11%,40µM*,-15%
O=C(Nc1ccccc1)c1cccc(OCc2ccccc2)c1,·,·,-23%,·
COc1ccc2[nH]cc(CCNC(=O)CCC[C@H]3NC[C@@H]4C[C@H]3CN(Cc3ccccc3)C4)c2c1,·,·,4µM*,·
O=c1cc(-c2ccc([N+](=O)[O-])cc2)nc2cc(-c3ccc(F)cc3)[nH]n12,-2%,7%,20µM*,3%
Cc1nn2c(c1-c1ccnn1C(C)C)N(Cc1ccc(C(=O)O)s1)CCC2,·,·,28µM*,·
CC(C)c1noc(C2CCCN(Cc3cn(C(C)C)c4ccccc34)CCC(=O)NCC2)n1 (stereo unspecified),·,·,15%,·
Cc1ccc(C(=O)NNCC(=O)Nc2ccc(Cl)cc2F)cc1,-4%,0%,16µM*,3%
S=c1nc(-c2ccccc2)n(-c2ccccc2)[nH]1,-3%,-2%,45µM*,2%
CCNC(=O)NC(=O)CNc1ccccc1N(C)Cc1ccccc1,·,·,7.1µM*,·
O=C1CCN(C(=O)C2CCN(S(=O)(=O)c3cccs3)CC2)CCCCCCN1,·,·,31%,·
CCCCCNC(=O)C(c1ccccc1F)n1c(=O)c(-c2ccco2)nc2ccccc21 (stereo unspecified),·,·,20µM*,·
Cc1noc(C)c1-c1cc2cc(CN(C)C)oc2c(Nc2cccnc2)n1,·,·,17%[176 µM],·
Cc1ccc(CN[C@@H]2CO[C@H](CNS(=O)(=O)c3ccc(C)cc3)[C@H]2O)cc1,·,·,28µM*,·
Cc1ccc(Oc2nc3ccccn3c(=O)c2/C=C(\C#N)c2nc3ccccc3s2)c(C)c1,·,·,4µM*,·
O=C(NC1CCCc2c1[nH]c1ccccc21)c1ccncc1 (stereo unspecified),·,·,-4%,·
N#CC1=C(N)SC(N)=C(C#N)C1c1ccnc2ccccc12,15%,24%,4.5µM*,2%
COc1ccc(/C=N/NC(=O)c2nn(-c3ccc(Cl)cc3)c(=O)c3c(N)scc23)cc1,0%,-9%,7.9µM*,1%
CCOC(=O)c1cnc2ccccc2c1N(C)CC(=O)N(C)C,·,·,5%,·
C[n+]1cccc(C(=O)NCC2CCCO2)c1 (stereo unspecified),3%,-11%,16µM*,-1%
SMILES,PTAP TSG101 blk,Eya2 phos inh,ALOX12 inh,USP2a inh
CC(=O)c1c(C)[nH]c(C(=O)Cn2nnc(-c3ccc(C(C)C)cc3)n2)c1C,·,·,16µM*,·
CC1CC(C)(C)NC(=S)N1CCC(=O)N1CCN(c2ccccc2)CC1 (stereo unspecified),-1%,7%,?,5%
CNCc1cccn1C,·,·,0.52µM*,·
O=C(O)[C@@H](c1ccccc1)N1Cc2ccccc2C1=O,0%,5%,40µM*,0%
Cc1ccc(NC(=O)Nc2ccccc2)nc1,2%,·,0%,·
CCn1ccc(C(=O)N2CC(Oc3ccc(-c4nc(-c5ccccc5)no4)cc3)C2)n1,·,·,-10%,·
CC(=O)c1ccc(Nc2nc(-c3sc(C)nc3C)cs2)cc1,·,·,-10%,·
COc1ccc(OC)c(NC(=O)Cn2c(N3CCc4ccccc4C3)nc(C)cc2=O)c1,·,·,-13%,·
Cc1ccc(S(=O)(=O)/N=C2/NC(=O)/C(=C/c3ccc(Br)o3)S2)cc1,-9%,8%,1µM*,0%
C[C@H](c1ccccc1)N1C[C@@H](COCc2ccccc2)Oc2cc(N3CCC[C@@H]3CO)ccc2S1(=O)=O,·,·,-5%,·
N#CC(c1ccncc1)(c1ncc(C(F)(F)F)cc1Cl)N1CCOCC1 (stereo unspecified),0%,5%,45µM*,-1%
Cc1ccc(-c2csc(CCn3nc(C)c4c(C(F)(F)F)cc(=O)[nH]c43)n2)cc1,·,·,10µM*,·
O=C(CSc1n[nH]c(-c2ccccc2F)n1)Nc1ccc2c(c1)OCCCO2,·,·,-6%,·
C=CCN(CC=C)S(=O)(=O)c1ccc(NC(=S)NC(=O)c2ccco2)cc1,-2%,-13%,?,-2%
Cn1c(=S)[nH]c2c(c1=O)C(C)(C)Cc1ccccc1-2,3%,-13%,14µM*,2%
CC(C)(Oc1nn(Cc2cccc(Cl)c2)c2ccccc12)C(=O)N1CCN(CCO)CC1,·,·,0%,·
COc1cccc(SCC(=O)c2ccc3c(c2)CCC(=O)N3)c1,·,·,35µM*,·
COC(=O)Cc1c(C)c2ccc(O)cc2oc1=O,·,·,-17%,·
Clc1ccc(Cn2c(/C=C/c3ccco3)nc3ccccc32)cc1,1%,-5%,18µM*,5%
COc1ccc(N2C(=O)CSC23CCN(C(=O)Nc2ccc([N+](=O)[O-])cc2)CC3)cc1,·,·,0%,·
O=[S+]1([O-])NCC2(CCCN(Cc3ccc(OC(F)(F)F)cc3)C2)Nc2ccccc21 (stereo unspecified),·,·,-7%,·
CC(C)(C)c1ccc(-c2cc(C[C@H]3CNCC[C@H]3CC(=O)NCc3ccc(F)cc3)no2)cc1,·,·,22µM*,·
COc1ccc(C2NC(=O)NC3=C2CCc2ccccc23)cc1 (stereo unspecified),-11%,14%[15.4 µM],·,0%
Cc1cc(C(=O)N2CCCC3(CCNCC3)CC2)c2cnn(C(C)C)c2n1,·,·,20µM*,·
C[N+](C)(C)C/C=C1/COCO1,-3%,5%,11µM*!,2%
SMILES,PTAP TSG101 blk,Eya2 phos inh,ALOX12 inh,USP2a inh
CCc1ccccc1N1CSC2=C(C#N)C(c3cc(OC)c(OC)cc3OC)CC(=O)N2C1 (stereo unspecified),-1%,4%,?,-5%
Nc1ccc(N2CCOCC2)c2nonc12,-5%,-7%,40µM*,2%
C[S+](=O)([O-])c1cccc(CN2CC(COc3ccccc3)C3(C2)CN(c2ccccc2)C3)c1 (stereo unspecified),·,·,0%,·
FC(F)(F)c1ccc(Cl)c(NC(=S)N/N=C/c2ccccc2C(F)(F)F)c1,-2%,4%,19%,3%
Cc1cc(Cl)ccc1OCCCc1n[nH]c(=S)n1Cc1ccccc1,·,·,16µM*,·
S=c1sc2c(s1)SC1c3ccccc3CC1S2 (stereo unspecified),·,·,16µM*,·
CN(C)C(=O)C1CN(C(=O)CCc2ncc(-c3ccccc3Cl)o2)c2ccccc2O1 (stereo unspecified),·,·,-2%,·
CC(C)(C)NC(=O)C[C@@H]1CCNC[C@@H]1Cc1cc(-c2ccc(C(C)(C)C)cc2)on1,·,·,35µM*,·
Cc1[nH]n(C(N)=S)c(=O)c1N=Nc1ccc([N+](=O)[O-])cc1Cl,-3%,-2%,10µM*,0%
Brc1ccc2ncnc(NCc3ccco3)c2c1,-4%,-5%,-19%,0%
COc1ccc(NC(=O)c2cc(-c3ccc(C)o3)nc3ccccc23)c(OC)c1,-8%,·,?,·
O=C(c1ccccc1)[C@@H]1[C@@H](C(=O)c2ccco2)[C@@]2(C(=O)Nc3ccccc32)[C@H]2c3ccccc3C=CN12,·,·,14µM*,·

# Bioassay records deposited in PubChem BioAssay by National Center for Advancing Translational Sciences (NCATS).
